These results are taken from PubChem BioAssay (NCATS).

In assay [1] the test system is CRL-7250. Kind of assay: Cytotoxic Profiling of Annotated Libraries Using Quantitative High-Throughput Screening (AID 1296008). As to max response: % is scaled to controls: 0 for no effect and ±100 for the full control effect. Particulars: Five cell lines viability, CellTiter-Glo ATP luminescence, 48-72 h; max response: stronger effect = lower value. The procedure, abridged: (§1)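 Cytotoxicity was measured as CellTiter-Glo ATP luminescence, read after 10 min at room temperature. Compound treatment of the cells lasted 48 or 72 hr at 37 degrees Celsius in a qHTS format.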

For assay [2], the system named is HEK293. Described as above. Particulars: Five cell lines viability, CellTiter-Glo ATP luminescence, 48-72 h; max response: stronger effect = lower value. A digest of the protocol:
as §1

Assay [3] deals with HaCat. The assay is described as above. Particulars: Five cell lines viability, CellTiter-Glo ATP luminescence, 48-72 h; max response: stronger effect = lower value. A digest of the protocol:
as §1

For assay [4], the system named is KB-3-1. The description is as above. Particulars: Five cell lines viability, CellTiter-Glo ATP luminescence, 48-72 h; max response: stronger effect = lower value. A digest of the protocol: as §1
Assay [5] relates to ICS. Kind of assay: qHTS profiling for inhibitors of Plasmodium falciparum proliferation (AID 504749). Also: potency is read from the fitted curve at half-maximal effect. Particulars: P. falciparum in erythrocytes, SYBR Green DNA, 72 h; series mostly up to 28.7 µM. A digest of the protocol:
(§2)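 In a 72 h erythrocytic culture (37 C, humidified, 5% CO2) at 2.5% hematocrit and 0.3% starting parasitemia, compounds were tested; SYBR Green I in detergent lysis buffer stained parasite DNA overnight.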

The test system of assay [6] is JCK. The description is as above. Particulars: P. falciparum in erythrocytes, SYBR Green DNA, 72 h; series mostly up to 28.7 µM. The procedure, abridged:
as §2

For assay [7], the system named is SC27B. Described as above. Particulars: P. falciparum in erythrocytes, SYBR Green DNA, 72 h; series mostly up to 28.7 µM. The procedure, abridged: as §2
Assay [8] has as its system W2. Described as above. Particulars: P. falciparum in erythrocytes, SYBR Green DNA, 72 h; series mostly up to 28.7 µM. The procedure, abridged: as §2

Where “and” joins values, the source holds several entries; their conditions need not be identical. Equal values may be shown once. Records with an inconclusive call do not appear. Values without a mark were called inactive. Calls of active or inactive are those of the source. Calls follow the shape of the dose curve; as a rule, active = well fitted inhibition curve with a large enough effect; inconclusive = small, poorly fitted or top-dose-only effect; inactive = flat fitted curve, though single readings scatter.
Also: nearly all actives have a fitted effect of over 60% in size.

For the compound `CC(=O)NC1CCSC1=O` (stereo not given), the max response in assay [1] is -4.93%; in assay [3], -1.96%; in assay [4], -11.7% and -14.3%. Further, the call in assay [2] was inactive.
As for `O=c1c(C2CC(c3ccc(-c4ccc(Br)cc4)cc3)Cc3ccccc32)c(O)sc2ccccc12` (stereo not given), the max response in assay [1] is 0.288%.
Consider `C#CC(O)(C=CCl)CC` (stereo not given), for which the max response in assay [1] was -0.331%; in assay [2] it was -13.2%. In assay [3], the compound was classed as inactive.
With `O=c1[nH]c2ccccc2n1C1CCNCC1`, the result in assay [1] was inactive. Further, the max response in assay [2] is -4.64%; in assay [3] it was 3.09%.
For the compound `COc1cc(OC)c(OC)cc1C=O`, the max response is -7.23% and -7.54% in assay [1]; -6.96% in assay [2]; -4.25% in assay [3]; -7.6% and -8.54% in assay [4]. For the same compound, the call in assay [2] and in assay [3] was inactive.
In the case of `CCC(C)C(C)(COC(N)=O)COC(N)=O` (stereo not given), the results for the max response in assay [1] and in assay [3] were 1.47% and -3.56%, respectively. In assay [2], the result was inactive.
`CC(=O)C1CCOC1=O` (stereo not given): the call in assay [1], in assay [2] and in assay [3] was inactive.
As to `C#C[C@]1(O)CC[C@H]2[C@@H]3CCC4=CC(=O)CC[C@]4(C)[C@H]3CC[C@@]21C`, the max response is -4.49% in assay [1]; 2.42% in assay [2]; 2.04% in assay [3]; -5.39% and -1.95% in assay [4].
Consider `O=C(O)c1ccc(=O)[nH]c1`, for which the outcome in assay [1] and in assay [3] was inactive. For the same compound, in assay [2], the max response was -0.0722%.
Turning to `CCC1(c2ccc(N)cc2)CCC(=O)NC1=O` (stereo not given), the max response in assay [1] is 1.43% and -1.25%; in assay [2], 4.46%; in assay [3], 2.56% and -2.32%; in assay [4], 5.24% and 0.522%. In assay [2], the call was inactive.
`CC(NC(C)(C)C)C(=O)c1cccc(Cl)c1` (stereo not given): the max response in assay [1] was -10.7%; in assay [3], -7.82%; in assay [4], -3.99% and 2.03% and 8.68%. The compound was called inactive in assay [1] and in assay [3].
As for `C[C@H](N)C(=O)c1ccccc1`, the max response in assay [1] was -38.6%; in assay [2], -0.637%; in assay [3], -26.7%; in assay [4], -7.79% and 0.534%.
`CC[N+]1(CC)CCC(OC(=O)C(O)(c2ccccc2)c2ccccc2)C1` (stereo not given): the max response in assay [1] was -3.85%; in assay [2] it was 3.52%. The compound was classed as inactive in assay [3].
On to `CC(=O)OCC1=C(C(=O)O)N2C(=O)[C@@H](N)[C@H]2SC1`, for which the max response is -3.91% in assay [1]; 0.778% and -3.29% in assay [2]; -3.66% and 4.2% in assay [3]; -19.8% in assay [4]. Besides, the compound was called inactive in assay [1] and in assay [4].
Regarding `C=CCN1C[C@H](C)N([C@H](c2ccc(C(=O)N(CC)CC)cc2)c2cccc(OC)c2)C[C@H]1C`, the Potency in assay [5] was 12.6 µM (active); in assay [8] it was 15.1 µM (active). Moreover, the Potency entry in assay [6] and in assay [7] was “inactive” each time. The max response in assay [1] was 0.0318%; in assay [4], 2.69%. Besides, the compound was classed as inactive in assay [1], in assay [3] and in assay [4].
Take `CN(C)CCc1c[nH]c2cccc(OP(=O)(O)O)c12`: the max response in assay [1] is -37.9%; in assay [2], -1.43%; in assay [3], 4.32%; in assay [4], -1.8%.
With `CC(C)N(CCC(C(N)=O)(c1ccccc1)c1ccccn1)C(C)C` (stereo not given), the max response was -4.51% in assay [1]; -27.6% in assay [3]; -6.29% and -10.8% in assay [4]. In addition, the result in assay [1] and in assay [3] was inactive.
For `COc1cc(CC(C)N)cc(OC)c1OC` (stereo not given), the max response was -18.9% in assay [1], -9.05% in assay [2], 2.22% in assay [3] and -7.25% in assay [4].
